Laboratory results: PubChem BioAssay (NCATS)
Activity calls are given as the source filed them. Calls follow the shape of the full dose curve.

Each compound was assayed against Tumor susceptibility gene 101 protein (Homo sapiens) (UniProt Q99816) (assay: qHTS Validation Assay for Iinhibitors of HIV-1 Budding by Blocking the Interaction of PTAP/TSG101 (AID 485342; also: 0% is about no effect)). Conditions: TSG101-PTAP binding, fluorescence polarization, 4-point titration; series mostly up to 115 µM; fluorescence change: at the top concentration.
Tumor susceptibility gene 101 protein (Homo sapiens), sequence (Q99816 whole entry, looked up): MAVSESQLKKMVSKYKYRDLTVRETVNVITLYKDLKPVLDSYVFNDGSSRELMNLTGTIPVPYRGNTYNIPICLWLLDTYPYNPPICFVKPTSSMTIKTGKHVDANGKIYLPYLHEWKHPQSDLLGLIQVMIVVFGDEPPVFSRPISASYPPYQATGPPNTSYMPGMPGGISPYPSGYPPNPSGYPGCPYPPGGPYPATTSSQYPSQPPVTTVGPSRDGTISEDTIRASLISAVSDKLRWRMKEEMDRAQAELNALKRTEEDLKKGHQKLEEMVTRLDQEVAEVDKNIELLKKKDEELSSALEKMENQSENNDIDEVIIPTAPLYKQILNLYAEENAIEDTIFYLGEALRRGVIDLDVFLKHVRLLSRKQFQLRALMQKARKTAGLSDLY
Description: NIH Molecular Libraries Probe Production Network [MLPCN]
NIH Chemical Genomics Center [NCGC]
PI Name: Dr. Eric Freed, NCI
Stages of the HIV-1 replication cycle, specifically virus assembly and release, provide underexploited targets for the development of novel antiviral inhibitors. The late stages of HIV-1 replication are mediated by the Gag precursor protein, Pr55Gag. Expression of Pr55Gag is both necessary and sufficient for the production of virus-like particles from Gag-expressing cells. The Gag protein hijacks key host proteins involved in endocytic machinery of the host cell to promote endosomal processing and viral budding. The budding process requires a direct interaction between a […] (PTAP) motif in the p6 domain of Gag and the cellular endosomal sorting protein known as Tsg101. In this way, the Gag PTAP motif promotes the host cells to recruit viral particles to the plasma membrane where the new viral particles are released, effectively turning the host cells into viral factories. A fluorescence anisotropy assay has been developed to quantitatively measure the PTAP-Tsg101 interaction which can be used to screen for inhibitors of this interaction.
NCGC Assay Protocol Summary:
Two uL of the Tsg101 binding domain in buffer (10 mM HEPES pH 7.5; 0.15 M NaCl, 0.01% Tween 20; 3 mM EDTA;0.1 mM TCEP) was dispensed into Greiner black MB 1536-well plates (final concentration 10 uM). Then, 23 nL of compounds or DMSO were delivered to each well using a pin tool. Finally, 2 uL of a FITC-labeled peptide containing the PTAP motif (1) in the same buffer was dispensed (50 nM final concentration) and the binding was allowed to proceed for 20 min. at r.t. Fluorescent polarization was determined using FITC excitation and polarized emission filters on a Perkin Elmer Viewlux.
Keywords: Tsg101, PTAP, Gag, HIV, fluorescent polarization, MLSMR, MLPCN, NIH Roadmap, qHTS, NCGC

Structure (SMILES) | fluorescence change
N#C/C(=C\c1ccc(O)c(O)c1)C(=O)NCCc1ccccc1 | -1.7% (inactive)
N[C@H]1CONC1=O | 0.631% (inactive)
N[C@@H](CS(=O)O)C(=O)O | 3.45% (inactive)
COc1ccccc1N1CCN(CCCCNC(=O)c2ccc3ccccc3c2)CC1 | -0.232% (inactive)
CCCCCC(O)CCCC(=O)O (stereo not given) | 0.624% (inactive)
CCCc1c(-c2ccc(O)cc2)nn(-c2ccc(O)cc2)c1-c1ccc(O)cc1 | -11.1% (inactive)
O=c1[nH]c(=S)[nH]c(-c2ccccc2)c1Cc1c(O)ccc2ccccc12 | -9.55% (inactive)
CO/N=C(\C(=O)N[C@@H]1C(=O)N2C(C(=O)O)=C(CSc3nc(=O)c(O)nn3C)CSC12)c1csc(N)n1 (stereo not given in full) | 4.58% (inactive)
CC(=O)O[C@H]1CC2(C)[C@@H](C[C@@H](O)[C@H]3[C@@]4(C)CC[C@@H](O)[C@@H](C)[C@@H]4CC[C@@]32C)C1=C(CCC=C(C)C)C(=O)O (stereo not given in full) | 5.37% (inactive)
COc1cccc(OC)c1OCCNCC1CSc2ccccc2O1 (stereo not given) | 3.56% (inactive)
CCCN(CCc1ccccc1)C1CCc2c(O)cccc2C1 (stereo not given) | 1.39% (inactive)
O=c1ccn([C@@H]2O[C@H](COP(=O)(O)OP(=O)(O)O)[C@@H](O)[C@H]2O)c(=O)[nH]1 | 1.49% (inactive)
C=CCN1CCc2c(cc(O)c(O)c2Br)[C@@H](c2ccccc2)C1 | -9.04% (inactive)
CCCCCCC/C=C\CCCCCCCCC(=O)O | -25.9% (inactive)
C/C(=C\c1ccc(C(=O)O)cc1)c1ccc2c(c1)C(C)(C)CCC2(C)C | -3.48% (inactive)
O=C(O)C1=CCNCC1 | -5.11% (inactive)
Fc1ccc(CN(C2=NCCN2)c2c(Cl)cccc2Cl)cc1 | 1.65% (inactive)
NC1(C(=O)O)CCc2cc(C(=O)O)ccc21 (stereo not given) | 8.43% (inactive)
C[C@H](O)C(=O)C1=Nc2c(nc(N)[nH]c2=O)NC1 | 2.75% (inactive)
O=C(O)c1cc2cc(F)ccc2[nH]1 | 5.92% (inactive)

Structure (SMILES) | fluorescence change
O=C(O)C1=CC(=C(c2ccc(O)c(C(=O)O)c2)c2ccc(O)c(C(=O)O)c2)C=CC1=O | -12.3% (inactive)
CCN1C(=O)C=CC1=O | 3.16% (inactive)
OC[C@H]1O[C@@H](n2cnc3cncnc32)[C@H](O)[C@@H]1O | 2.61% (inactive)
NC1CCN(O)C1=O (stereo not given) | 4.29% (inactive)
C=CC1(C)CC(=O)C2(O)C(C)(O1)C(OC(C)=O)C(O)C1C(C)(C)CCC(O)C12C (stereo not given) | -6.01% (inactive)
Nn1nnc2ccccc21 | 3.07% (inactive)
C=CC[C@H](N)C(=O)O | -4.7% (inactive)
COC(=O)[C@H](NC(=O)c1cc(-c2ccccc2)nc2ccccc12)c1ccccc1 | -10.3% (inactive)
O=c1cc(-c2ccccc2)[nH]c2nc(Cl)ccc12 | 3.86% (inactive)
O=C(O)c1ccccc1Nc1ccccc1 | -2.85% (inactive)
COC(=O)C(C)(N)Cc1ccc(O)cc1 (stereo not given) | -0.254% (inactive)
CCCCCCCC/C=C\CCCCCCCC(=O)NCCc1ccc(O)c(O)c1 | -27.4% (inactive)
CCOC(=O)C12CC1/C(=N/O)c1ccccc1O2 (stereo not given) | 2.82% (inactive)
CC(O)C(O)[C@H]1CNc2nc(N)[nH]c(=O)c2N1 (stereo not given in full) | 3.02% (inactive)
CC[C@@H]1Cc2cc(O)ccc2C2=C1c1ccc(O)cc1C[C@H]2CC | 4.34% (inactive)
Cc1cccc(C(=O)NCN2CCN(c3ccccc3C#N)CC2)c1 | -2.32% (inactive)
O=C(O)C1CN(CCCP(=O)(O)O)CCN1 (stereo not given) | 5.07% (inactive)
CC(=O)C(C)=O | 3.91% (inactive)
C#CCn1c(=O)c2c(ncn2C)n(C)c1=O | -1.02% (inactive)
C=CCN1CCc2c(cc(O)c(O)c2Cl)C(c2ccccc2)C1 (stereo not given) | -0.537% (inactive)
